Measured values published in PubChem BioAssay (NCI).
About 83,000 compounds went through this panel and 20% of them were active in at least one assay; those are over-represented in the sample as a whole.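 Cell lines were cultured in 96-well plates, exposed to a single compound concentration, and assessed for percent growth 48 hours later.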 Values without a mark were called inactive. The source made the active and inactive calls. How the source made its calls: active means growth percent below 10; inactive means the rest.

What was measured:
Test in all cases: NCI-60 one-dose screen, 48 h (100 = growth as untreated, 0 = no growth, -100 = all killed)
Settings in all cases: 10 µM unless noted
HCT-15 colon = system: HCT-15 colon
HT29 colon = system: HT29 colon
SNB-75 CNS = system: SNB-75 CNS
SNB-19 CNS = system: SNB-19 CNS
U251 CNS = system: U251 CNS
PC-3 prostate = system: PC-3 prostate
SK-MEL-5 melanoma = system: SK-MEL-5 melanoma
UACC-62 melanoma = system: UACC-62 melanoma
LOX IMVI melanoma = system: LOX IMVI melanoma
SK-MEL-28 melanoma = system: SK-MEL-28 melanoma
SK-MEL-2 melanoma = system: SK-MEL-2 melanoma
EKVX NSCLC = system: EKVX NSCLC
SN12C renal = system: SN12C renal
UO-31 renal = system: UO-31 renal
TK-10 renal = system: TK-10 renal
ACHN renal = system: ACHN renal
CAKI-1 renal = system: CAKI-1 renal
A498 renal = system: A498 renal
CCRF-CEM leukemia = system: CCRF-CEM leukemia
MOLT-4 leukemia = system: MOLT-4 leukemia

O=C(Nc1ccc(Cl)c(C(F)(F)F)c1)N1CCN(c2cc(-c3cn(-c4ccccc4)nc3-c3cccc(O)c3)ccn2)CC1
growth (HCT-15 colon): -7.34% (active) | growth (HT29 colon): -35.3% (active) | growth (SNB-75 CNS): 5.08% (active) | growth (SNB-19 CNS): 17% | growth (U251 CNS): 11.8% | growth (PC-3 prostate): 6.31% (active) | growth (SK-MEL-5 melanoma): -97.2% (active) | growth (UACC-62 melanoma): -88.6% (active) | growth (LOX IMVI melanoma): -76.9% (active) | growth (SK-MEL-28 melanoma): -24.8% (active) | growth (SK-MEL-2 melanoma): -66.9% (active) | growth (EKVX NSCLC): -0.99% (active) | growth (SN12C renal): 4.12% (active) | growth (UO-31 renal): 5.37% (active) | growth (TK-10 renal): 8.9% (active) | growth (ACHN renal): 3.14% (active) | growth (CAKI-1 renal): 9.06% (active) | growth (A498 renal): 38.9% | growth (CCRF-CEM leukemia): 0.607% (active) | growth (MOLT-4 leukemia): 1.52% (active)

N#C/C(=C/c1ccc(Cl)cc1)c1nnc(NC(=O)c2ccc(-n3c(=O)[nH]c4ccccc4c3=O)cc2)s1
growth (HCT-15 colon): 95.2% | growth (HT29 colon): 68.8% | growth (SNB-75 CNS): 53.3% | growth (SNB-19 CNS): 51.8% | growth (U251 CNS): 27.1% | growth (PC-3 prostate): 76.2% | growth (SK-MEL-5 melanoma): 27.7% | growth (UACC-62 melanoma): 67.2% | growth (LOX IMVI melanoma): 41.8% | growth (SK-MEL-28 melanoma): 74.9% | growth (SK-MEL-2 melanoma): 91.6% | growth (EKVX NSCLC): 86% | growth (SN12C renal): 61.1% | growth (UO-31 renal): 77.8% | growth (TK-10 renal): 114% | growth (ACHN renal): 84.3% | growth (CAKI-1 renal): 95.5% | growth (A498 renal): 116% | growth (CCRF-CEM leukemia): 97.9% | growth (MOLT-4 leukemia): 94.9%

C=CC(=O)Nc1ccc(C(=O)/C=C/c2ccc(N(C)C)cc2)c(O)c1
growth (HCT-15 colon): -17.2% (active) | growth (HT29 colon): -37.7% (active) | growth (SNB-75 CNS): 28.1% | growth (SNB-19 CNS): 28.2% | growth (U251 CNS): -56.4% (active) | growth (PC-3 prostate): 34.4% | growth (SK-MEL-5 melanoma): 2.1% (active) | growth (UACC-62 melanoma): -25.3% (active) | growth (LOX IMVI melanoma): -60.3% (active) | growth (SK-MEL-28 melanoma): -6.18% (active) | growth (SK-MEL-2 melanoma): 3.4% (active) | growth (EKVX NSCLC): 17.3% | growth (SN12C renal): 5.34% (active) | growth (UO-31 renal): 1.04% (active) | growth (TK-10 renal): 23.9% | growth (ACHN renal): -47.5% (active) | growth (CAKI-1 renal): -18.1% (active) | growth (A498 renal): 42.8% | growth (CCRF-CEM leukemia): 11.2% | growth (MOLT-4 leukemia): 7.05% (active)

CCCSc1nnc(-c2sc3nc4ccccc4n3c2C)o1
growth (HCT-15 colon): 99.2% | growth (HT29 colon): 110% | growth (SNB-75 CNS): 95.6% | growth (SNB-19 CNS): 99.8% | growth (U251 CNS): 113% | growth (PC-3 prostate): 105% | growth (SK-MEL-5 melanoma): 98.5% | growth (UACC-62 melanoma): 94.5% | growth (LOX IMVI melanoma): 113% | growth (SK-MEL-28 melanoma): 110% | growth (SK-MEL-2 melanoma): 105% | growth (EKVX NSCLC): 103% | growth (SN12C renal): 105% | growth (UO-31 renal): 82.3% | growth (TK-10 renal): 124% | growth (ACHN renal): 104% | growth (CAKI-1 renal): 104% | growth (A498 renal): 110% | growth (CCRF-CEM leukemia): 107% | growth (MOLT-4 leukemia): 92.3%

N#Cc1c(NC(=O)N2CCOCC2)n(-c2ccc(OC(F)(F)F)cc2)c2cc(F)ccc12
growth (HCT-15 colon): 95.5% | growth (HT29 colon): 90% | growth (SNB-75 CNS): 140% | growth (SNB-19 CNS): 117% | growth (U251 CNS): 98.8% | growth (PC-3 prostate): 83.9% | growth (SK-MEL-5 melanoma): 82.4% | growth (UACC-62 melanoma): 73.2% | growth (LOX IMVI melanoma): 102% | growth (SK-MEL-28 melanoma): 89.5% | growth (SK-MEL-2 melanoma): 94% | growth (EKVX NSCLC): 90.1% | growth (SN12C renal): 93.5% | growth (UO-31 renal): 104% | growth (TK-10 renal): 113% | growth (ACHN renal): 93.2% | growth (CAKI-1 renal): 88.9% | growth (A498 renal): 177% | growth (CCRF-CEM leukemia): 85.5% | growth (MOLT-4 leukemia): 68.7%

Fc1cccc(CNc2nc(SCCN3CCOCC3)nc3c2cnn3CC(Cl)c2ccc(Br)cc2)c1 (stereo not given)
growth (HCT-15 colon): -64.7% (active) | growth (HT29 colon): -49.9% (active) | growth (SNB-75 CNS): 42.3% | growth (SNB-19 CNS): 42.2% | growth (U251 CNS): 25.2% | growth (PC-3 prostate): 25.8% | growth (SK-MEL-5 melanoma): 3.78% (active) | growth (UACC-62 melanoma): 28.2% | growth (LOX IMVI melanoma): 5.6% (active) | growth (SK-MEL-28 melanoma): 46.8% | growth (SK-MEL-2 melanoma): 13.5% | growth (EKVX NSCLC): 41.1% | growth (SN12C renal): 36.5% | growth (UO-31 renal): -3.52% (active) | growth (TK-10 renal): 46.7% | growth (ACHN renal): 17.3% | growth (CAKI-1 renal): 26.7% | growth (A498 renal): 57.2% | growth (CCRF-CEM leukemia): 6.67% (active) | growth (MOLT-4 leukemia): -23.8% (active)

Cc1cccc(C)c1Nc1nnc(-c2c[nH]c3ccccc23)o1
growth (HCT-15 colon): 97.6% | growth (HT29 colon): 104% | growth (SNB-75 CNS): 88% | growth (SNB-19 CNS): 97.5% | growth (U251 CNS): 95.6% | growth (PC-3 prostate): 76.3% | growth (SK-MEL-5 melanoma): 94.1% | growth (UACC-62 melanoma): 83.2% | growth (LOX IMVI melanoma): 83.9% | growth (SK-MEL-28 melanoma): 105% | growth (SK-MEL-2 melanoma): 99.5% | growth (EKVX NSCLC): 74.6% | growth (SN12C renal): 87.8% | growth (UO-31 renal): 65.3% | growth (TK-10 renal): 148% | growth (ACHN renal): 93.9% | growth (CAKI-1 renal): 82.7% | growth (A498 renal): 134% | growth (CCRF-CEM leukemia): 106% | growth (MOLT-4 leukemia): 91.1%

Oc1ccc(Cl)c(Nc2nc(SCCN3CCOCC3)nc3c2cnn3CC(Cl)c2ccc(Br)cc2)c1 (stereo not given)
growth (HCT-15 colon): 8.41% (active) | growth (HT29 colon): 6.18% (active) | growth (SNB-75 CNS): 11.5% | growth (SNB-19 CNS): 37.8% | growth (U251 CNS): 23.9% | growth (PC-3 prostate): 14.5% | growth (SK-MEL-5 melanoma): 16.6% | growth (UACC-62 melanoma): 39.9% | growth (LOX IMVI melanoma): -59.3% (active) | growth (SK-MEL-28 melanoma): 32% | growth (SK-MEL-2 melanoma): 20.6% | growth (EKVX NSCLC): 37% | growth (SN12C renal): 35% | growth (UO-31 renal): 14% | growth (TK-10 renal): 36.1% | growth (ACHN renal): 12.9% | growth (CAKI-1 renal): 21.2% | growth (A498 renal): 63.4% | growth (CCRF-CEM leukemia): 3.42% (active) | growth (MOLT-4 leukemia): -24% (active)
